Sampled rows, rich in hits. Any-hit rate of the full collection: about 32%.
CYP2C9 inhib: blocks human cytochrome P450 2C9 | P11712 | CYP2C9 Supersomes, luciferin-H conversion, luminescence | inhibition, % at 5 µM | 96,000 tested, 20% active;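 active = blocking of liver enzyme CYP2C9 beyond about 50% at 5 µM, limit read from the data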
PostGolgi ctrl: yeast control strain growth, post-Golgi counter-screen. efflux-deficient yeast background strain, growth absorbance A615, 16 h. inhibition, % at 10 µM. 98,000 tested, 5% active. AID 738
CYP2C19 act: activators of human cytochrome P450 2C19; activation factor at 5 µM; AID 1025; P33261; recombinant CYP2C19, luciferin-H EGE luminescence; stronger effect = higher value; 0 = fully inhibited enzyme, 1 = untreated enzyme; 96,000 tested, under 10 active;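 active = activation factor of at least 2 at 5 µM in the primary screen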;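 also: 0 = wells with 2.5 mM tranylcypromine and 1 = vehicle-only wells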
CYP2C19 inhib: inhibitors of human CYP2C19; P33261; CYP2C19 Supersomes, luciferin-H EGE luminescence, 30 min; inhibition, % at 5 µM; 96,000 tested, 21% active;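 active = CYP2C19 inhibition above a set limit at 5 µM in the primary screen, cut at about 50% in these data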;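 also: plate controls were negative control wells for no effect and 2.5 mM tranylcypromine positive control for full effect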
CYP2C9 act: CYP2C9 (human) activation. 96,000 tested, 1.4% active. activation factor at 5 µM. recombinant CYP2C9, luciferin-H conversion, luminescence; stronger effect = higher value; factor 1 = untreated enzyme, 0 = blocked. AID 1024;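 active = activation factor of 2 or more for CYP2C9 at a 5 µM dose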;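 also: 0 = sulfaphenazole-blocked wells and 1 = vehicle-only wells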
PostGolgi yeast: growth inhibition of a yeast mutant, post-Golgi transport screen. post-Golgi transport phenotypic cell assay. inhibition, % at 10 µM. 98,000 tested, 0.9% active;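 also: yeast cells grown in 1536-well plates; yeast grown about 18 h at 30C before absorbance read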
* marks the source's active call; other numbers are inactive results; . = no result given. Rule as the data show it, unless noted: active = inhibition above about 30%; inactive = the rest.

SMILES	CYP2C9 inhib	PostGolgi ctrl	CYP2C19 act	CYP2C19 inhib	CYP2C9 act	PostGolgi yeast
O=C1CCCCCN1CP(=O)(O)CN1CCOCC1	2	.	1	2	1	.
CSc1nc(-c2ccc(C)cc2)[nH]c1S(=O)(=O)c1ccccc1	78*	16	0.5	46	0.2	4
O=C(CN1C(=O)CCC1=O)Nc1nc(-c2ccccn2)cs1	-6	10	1.1	-14	1.1	3
CCCn1c(Nc2ccc(Cl)cc2)nc2ccccc21	2	7	1	-5	1	2
Cc1nn(-c2ccccc2)c(C)c1C(=O)OC/C(O)=C(\C#N)c1nc2ccccc2[nH]1	64*	6	0.4	62*	0.4	13
O=C(Nc1cccc(Cl)c1)N1CCN2C(=O)c3ccccc3C12c1ccccc1 (stereo not given)	57*	4	0.5	49	0.4	18
Cc1nn2c(N3CCN(c4ccccn4)CC3)cc(C(C)C)nc2c1-c1ccccc1	62*	99*	0.9	14	0.4	41*
CCC(C)(C)n1nnnc1C(c1ccc(O)c(OC)c1)N1CCc2ccccc2C1 (stereo not given)	33	-4	0.7	32	0.7	-8
COc1ccc(C)cc1-n1nnnc1SCC1CCCCO1 (stereo not given)	73*	12	0	100*	0.3	-4
COc1ccc(OC)c(NC(=O)C2CCN(c3nc(C)cc(C)n3)CC2)c1	-33	37*	0.9	13	1.3	1
CCCCCC(C)n1[nH]c(=O)c2c(C)cc(C)nc21 (stereo not given)	66*	17	0	98*	0.3	3
COc1cc(-c2nnc(SCc3c(F)cccc3Cl)o2)cc(OC)c1OC	58*	20	0.6	40	0.4	1
C=CCSc1nnc(C)n1-c1ccc(Cl)cc1	30	22	0.5	52*	0.7	-5
Cc1ccc(-c2nc(CSCC(=O)NCc3cccnc3)c(C)o2)cc1	14	8	1	3	0.9	-3
COc1ccc(C2/C(=C(/O)c3ccccc3)C(=O)C(=O)N2c2ccccn2)c(OC)c1 (stereo not given)	19	7	1	3	0.8	0
O=C(C1CCC(N2C(=O)C3CC=CCC3C2=O)CC1)N1CCCCC1 (stereo not given)	46	-2	0.7	32	0.5	-1
O=C1CSc2ccccc2N1Cc1ccccc1F	19	6	0.6	37	0.8	-6
O=C(CCCc1nc(-c2ccccc2)no1)Nc1cccnc1	21	0	0.9	13	0.8	15
COc1ccc(-n2c(Cc3cccn3C)nnc2SCC(=O)Nc2ccc3c(c2)OCO3)cc1	10	-3	1	3	0.9	3
O=C(Nc1nc(-c2ccccn2)cs1)c1ccc(Cl)s1	5	24	1	-2	0.9	37*
CCN(C(=O)CSc1nc2ccccc2n1CCc1ccccc1)C1CCS(=O)(=O)C1 (stereo not given)	-4	18	0.3	67*	1	-1
CCOC(=O)C(C)Oc1ccc2c(CC)cc(=O)oc2c1C (stereo not given)	60*	12	0.6	35	0.4	-2
COc1ccc(OCc2nnc3n2N=C(c2ccc(OC)cc2)CS3)cc1	90*	32*	0.1	88*	0.1	-2
O=C(CSc1ccccn1)Nc1ccc(Br)cn1	15	26	0.5	54*	0.9	-4
CCOC(=S)N/C(=N\S(=O)(=O)c1ccc(C)cc1)c1ccccc1	91*	10	0.5	46	0.1	-2
SMILES	CYP2C9 inhib	PostGolgi ctrl	CYP2C19 act	CYP2C19 inhib	CYP2C9 act	PostGolgi yeast
CCOC(=O)CC(=O)CSc1ncnc2c1cnn2-c1ccccc1	37	10	0.7	27	0.6	-9
Cc1sc2ncnc(SCC(=O)c3cccs3)c2c1C	60*	13	0.8	23	0.4	-1
CS(=O)(=O)N(CC(=O)NCCc1ccccc1)C1CCCCC1	4	-10	0.8	24	1	-2
Cc1cc(C)c(S(=O)(=O)NCCC2CCCN2C)c(C)c1 (stereo not given)	-13	3	1	2	1.1	-1
CC(C)CC(=O)NCC(C)NC(=O)CC(C)C (stereo not given)	-43	-5	1.2	-18	1.4	2
CC1CN(Cc2cc(=O)[nH]c(C(C)C)n2)CC(C)O1 (stereo not given)	20	4	0.9	10	0.8	6
O=C(c1cccc(F)c1)N1CCN(C2CCCCC2)CC1	0	-12	0.9	12	1	11

Screening data from PubChem BioAssay.
